According to PubChem BioAssay (NCI):
Compounds without any hit were thinned out: in the full panel of roughly 83,000, 20% have a hit.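 The test compound was applied at a single concentration to cells in 96-well plates for 48 hours, and percent growth was recorded.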 Values without a mark were called inactive. Active and inactive are the calls of the source. Rule for the calls: active = growth percent below 10; inactive = the rest.

test system: SNB-19 CNS; experiment: NCI-60 one-dose screen, 48 h (100 = growth as untreated, 0 = no growth, -100 = all killed); settings: 10 µM unless noted

Compound | growth
COc1ccc(/C(C)=C(\c2ccc(Cl)cc2)c2ccc(OCCN3CCCCC3)cc2)cc1 | 62.8%
CN(C)CCCC1(c2ccc(F)cc2)OCc2cc(-c3ccc4cc[nH]c4c3)ccc21 (centres undefined) | 69.2%
COc1ccc(/C=C/c2ccc3ccccc3n2)c(OC)c1 | 83.2%
CCCCNC(=O)c1cc([N+](=O)[O-])cc(C2CCCCC2)c1O | 40.3%
Cc1ccc(C(=O)c2ccc(CC(=O)N=Nc3c(O)[nH]c4ccc(Br)cc34)n2C)cc1 | 89%
CC1=C(C(=O)Nc2ccccc2)C(c2ccc3c(c2)OCO3)NC(=S)N1 (centres undefined) | 96.2%
Nc1nc(N)c2c(n1)NC(c1cccc(Nc3ccnc4cc(C(F)(F)F)ccc34)c1)CC(c1ccc(Br)cc1)=N2 (centres undefined) | 66.4%
O=C1c2ccccc2C(=O)c2c1c(C(=O)NCc1ccccc1)c1ccccn21 | 93.9%
COc1ccc(-c2ccc(-c3ccc(C(=N)N)nc3)s2)cc1Cl | -35.8% (active)
O=C(CI)NC(=O)NC(=O)NCc1ccccc1 | 101%
COc1ccc(C2=CC(c3cc(OC)c(OC)c(OC)c3)n3ncnc3N2)cc1 (centres undefined) | 36%
Cc1ccc(C(=O)Nc2cccc(C#Cc3cccc4[nH]nc(N)c34)c2)cc1C(F)(F)F | 113%
CCOC(=O)c1ccccc1-c1c2ccc(=[N+](C)C)cc-2oc2cc(N(C)C)ccc12 | 18.2%
NC(=O)c1c(NC(=O)c2cccc(C(F)(F)F)c2)sc2c1CCC(=O)C2 | 11.6%
